Experimental data as given in PubChem BioAssay AID1159580 (chemical genetic matrix, 2015).
Screen size: about 5,500 compounds; about 2,000 (36%) were called active. Another 18% or so got no clear call; they are omitted. Rule as the data show it: active = normalized growth mostly below about 0.91 (no sharp cut-off); inconclusive = no clear call, values can overlap the other calls; inactive = mostly above about 0.92. This is one part of the list.

Assay: chemical genetic growth profiling, strain panel (AID 1159580);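 also: tested at 20 µM; growth read once vehicle control cultures reached saturation at 30 °C; 1 = growth at the plate median or of vehicle wells; lower values mean less growth of the strain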
Conditions: S. cerevisiae deletion strains, growth OD

Measured: normalized growth

CCOC(=O)c1[nH]c(Cc2[nH]c(C(=O)OCC)c(C)c2C)c(C)c1C
inactive: locus YAL013W, strain DEP1, hits give low values 1 | locus YBR229C, strain ROT2, hits give low values 1.02 | locus YCL061C, strain MRC1, hits give low values 1.02 | locus YDL101C, strain DUN1, hits give low values 1.03 | locus YDL134C, strain PPH21, hits give low values 1.01 | locus YDR150W, strain NUM1, hits give low values 0.978 | locus YEL061C, strain CIN8, hits give low values 1.01 | locus YGR078C, strain PAC10, hits give low values 1.02 | locus YHR030C, strain SLT2, hits give low values 1.06 | locus YHR087W, strain rtc3, hits give low values 1.01 | locus YJR043C, strain POL32, hits give low values 1.04 | locus YKL190W, strain CNB1, hits give low values 1.01 | locus YLR039C, strain RIC1, hits give low values 0.981 | locus YLR058C, strain SHM2 (second series), hits give low values 1.02 | locus YLR085C, strain ARP6, hits give low values 1.01 | locus YLR262C, strain YPT6, hits give low values 0.981 | locus YML094W, strain GIM5, hits give low values 0.988 | locus YMR219W, strain ESC1, hits give low values 1.01 | locus YMR263W, strain SAP30, hits give low values 1.02 | locus YMR307W, strain GAS1, hits give low values 0.948 | locus YNL153C, strain GIM3, hits give low values 1.02 | locus YNL298W, strain CLA4 (second series), hits give low values 1.04 | locus YNL322C, strain KRE1, hits give low values 1 | locus YNR030W, strain Alg12, hits give low values 1.04 | locus YPL055C, strain LGE1, hits give low values 0.994 | locus YPL241C, strain CIN2, hits give low values 1.01 | locus YPR135W, strain CTF4, hits give low values 1.08
